Results: article PMC11006913

Assays:
Assay in all cases: PBM; 200 nM protein, PBS
Conditions in all cases: dsDNA, one strand shown
HESX1 [1] = molecular target: HESX1 (Homo sapiens, UniProt Q9UBX0 95-180, R165K)
HOXB4 [2] = molecular target: HOXB4 (Homo sapiens, UniProt P17483 148-234)
SHOX [3] = molecular target: SHOX (Homo sapiens, UniProt O15266 103-189)
HESX1 [4] = molecular target: HESX1 (Homo sapiens, UniProt Q9UBX0 95-180)
HOXA4 = HOXA4 (Homo sapiens, UniProt Q00056 201-287, R217L)
HOXB4 [5] = molecular target: HOXB4 (Homo sapiens, UniProt P17483 148-234, V174I)
HOXB4 (Homo sapiens, UniProt P17483 148-234, V174I), sequence (P17483 148-234 V174I): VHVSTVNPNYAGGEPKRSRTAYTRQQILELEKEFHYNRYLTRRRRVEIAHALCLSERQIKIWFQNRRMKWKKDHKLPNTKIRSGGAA

MSX2 [6] = molecular target: MSX2 (Homo sapiens, UniProt P35548 130-214, R199I)
MSX2 (Homo sapiens, UniProt P35548 130-214, R199I), sequence (P35548 130-214 R199I): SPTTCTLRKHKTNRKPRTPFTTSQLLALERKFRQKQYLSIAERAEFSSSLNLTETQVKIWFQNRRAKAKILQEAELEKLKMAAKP

ALX3 [7] = molecular target: ALX3 (Homo sapiens, UniProt O95076 139-225, N203Q)
ALX3 (Homo sapiens, UniProt O95076 139-225, N203Q), sequence (O95076 139-225 N203Q): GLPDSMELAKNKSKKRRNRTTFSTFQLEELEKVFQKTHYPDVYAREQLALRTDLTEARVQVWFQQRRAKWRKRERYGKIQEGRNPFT

SHOX [8] = molecular target: SHOX (Homo sapiens, UniProt O15266 103-189, R173C)
SHOX (Homo sapiens, UniProt O15266 103-189, R173C), sequence (O15266 103-189 R173C): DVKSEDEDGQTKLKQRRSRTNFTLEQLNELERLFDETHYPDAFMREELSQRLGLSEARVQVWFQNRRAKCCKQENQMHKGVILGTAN

ALX3 [9] = molecular target: ALX3 (Homo sapiens, UniProt O95076 139-225)
ALX3 (Homo sapiens, UniProt O95076 139-225), sequence (O95076 139-225): as the sequence (O95076 139-225 N203Q) above, with Q65N counted along it

PROP1 [10] = molecular target: PROP1 (Homo sapiens, UniProt O75360 56-141)
PROP1 (Homo sapiens, UniProt O75360 56-141), sequence (O75360 56-141): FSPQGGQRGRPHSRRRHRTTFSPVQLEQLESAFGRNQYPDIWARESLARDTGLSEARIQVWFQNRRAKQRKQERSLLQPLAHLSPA

HESX1 [11] = molecular target: HESX1 (Homo sapiens, UniProt Q9UBX0 95-180, R109Q)
HESX1 (Homo sapiens, UniProt Q9UBX0 95-180, R109Q), sequence (Q9UBX0 95-180 R109Q): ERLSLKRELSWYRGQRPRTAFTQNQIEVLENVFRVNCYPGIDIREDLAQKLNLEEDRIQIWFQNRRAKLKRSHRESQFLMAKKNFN

PROP1 [12] = molecular target: PROP1 (Homo sapiens, UniProt O75360 56-141, R99H)
PROP1 (Homo sapiens, UniProt O75360 56-141, R99H), sequence (O75360 56-141 R99H): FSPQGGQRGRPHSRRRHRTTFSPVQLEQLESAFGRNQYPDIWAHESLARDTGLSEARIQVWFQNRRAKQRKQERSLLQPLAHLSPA

ALX3 [13] = molecular target: ALX3 (Homo sapiens, UniProt O95076 139-225, L168Q)
ALX3 (Homo sapiens, UniProt O95076 139-225, L168Q), sequence (O95076 139-225 L168Q): as the sequence (O95076 139-225 N203Q) above, with L30Q, Q65N counted along it

HESX1 [14] = molecular target: HESX1 (Homo sapiens, UniProt Q9UBX0 95-180, P111T)
HESX1 (Homo sapiens, UniProt Q9UBX0 95-180, P111T), sequence (Q9UBX0 95-180 P111T): as the sequence (Q9UBX0 95-180 R109Q) above, with Q15R, P17T counted along it

ALX3 [15] = molecular target: ALX3 (Homo sapiens, UniProt O95076 139-225, L168V)
ALX3 (Homo sapiens, UniProt O95076 139-225, L168V), sequence (O95076 139-225 L168V): as the sequence (O95076 139-225 N203Q) above, with L30V, Q65N counted along it

PROP1 [16] = molecular target: PROP1 (Homo sapiens, UniProt O75360 56-141, F88S)
PROP1 (Homo sapiens, UniProt O75360 56-141, F88S), sequence (O75360 56-141 F88S): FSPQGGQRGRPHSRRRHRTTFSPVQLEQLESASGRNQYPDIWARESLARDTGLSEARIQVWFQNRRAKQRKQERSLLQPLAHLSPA

MSX2 [17] = molecular target: MSX2 (Homo sapiens, UniProt P35548 130-214, F161Y)
MSX2 (Homo sapiens, UniProt P35548 130-214, F161Y), sequence (P35548 130-214 F161Y): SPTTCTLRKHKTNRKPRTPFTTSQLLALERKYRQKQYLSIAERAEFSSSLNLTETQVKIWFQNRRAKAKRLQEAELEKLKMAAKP

HESX1 [18] = molecular target: HESX1 (Homo sapiens, UniProt Q9UBX0 95-180, F115L)
HESX1 (Homo sapiens, UniProt Q9UBX0 95-180, F115L), sequence (Q9UBX0 95-180 F115L): as the sequence (Q9UBX0 95-180 R109Q) above, with Q15R, F21L counted along it

ALX3 [19] = molecular target: ALX3 (Homo sapiens, UniProt O95076 139-225, N203S)
ALX3 (Homo sapiens, UniProt O95076 139-225, N203S), sequence (O95076 139-225 N203S): as the sequence (O95076 139-225 N203Q) above, with Q65S counted along it

HOXA4, sequence (Q00056 201-287 R217L): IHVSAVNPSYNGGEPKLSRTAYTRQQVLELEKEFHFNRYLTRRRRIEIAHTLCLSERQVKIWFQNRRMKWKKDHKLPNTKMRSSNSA
SHOX (Homo sapiens, UniProt O15266 103-189), sequence (O15266 103-189): as the sequence (O15266 103-189 R173C) above, with C71R counted along it
HESX1 (Homo sapiens, UniProt Q9UBX0 95-180), sequence (Q9UBX0 95-180): as the sequence (Q9UBX0 95-180 R109Q) above, with Q15R counted along it
HESX1 (Homo sapiens, UniProt Q9UBX0 95-180, R165K), sequence (Q9UBX0 95-180 R165K): as the sequence (Q9UBX0 95-180 R109Q) above, with Q15R, R71K counted along it
HOXB4 (Homo sapiens, UniProt P17483 148-234), sequence (P17483 148-234): as the sequence (P17483 148-234 V174I) above, with I27V counted along it

Row | Sequence | binding signal (HESX1 [1]) | binding signal (HOXB4 [2]) | binding signal (SHOX [3]) | binding signal (HESX1 [4]) | binding signal (HOXA4) | binding signal (HOXB4 [5]) | binding signal (MSX2 [6]) | binding signal (ALX3 [7]) | binding signal (SHOX [8]) | binding signal (ALX3 [9]) | binding signal (PROP1 [10]) | binding signal (HESX1 [11]) | binding signal (PROP1 [12]) | binding signal (ALX3 [13]) | binding signal (HESX1 [14]) | binding signal (ALX3 [15]) | binding signal (PROP1 [16]) | binding signal (MSX2 [17]) | binding signal (HESX1 [18]) | binding signal (ALX3 [19])
1 | ATAATTAT | 12.8 upbm affinity estimate (log intensity, higher = more binding, comparable within an allelic series) | 13.7 upbm affinity estimate (log intensity, higher = more binding, comparable within an allelic series) | 12.1 upbm affinity estimate (log intensity, higher = more binding, comparable within an allelic series) | 12.8 upbm affinity estimate (log intensity, higher = more binding, comparable within an allelic series) | 12.7 upbm affinity estimate (log intensity, higher = more binding, comparable within an allelic series) | 14.5 upbm affinity estimate (log intensity, higher = more binding, comparable within an allelic series) | 12.9 upbm affinity estimate (log intensity, higher = more binding, comparable within an allelic series) | 8.72 upbm affinity estimate (log intensity, higher = more binding, comparable within an allelic series) | 9.85 upbm affinity estimate (log intensity, higher = more binding, comparable within an allelic series) | 12.7 upbm affinity estimate (log intensity, higher = more binding, comparable within an allelic series) | 11.8 upbm affinity estimate (log intensity, higher = more binding, comparable within an allelic series) | 9.01 upbm affinity estimate (log intensity, higher = more binding, comparable within an allelic series) | 11.5 upbm affinity estimate (log intensity, higher = more binding, comparable within an allelic series) | 10.8 upbm affinity estimate (log intensity, higher = more binding, comparable within an allelic series) | 11.2 upbm affinity estimate (log intensity, higher = more binding, comparable within an allelic series) | 10.4 upbm affinity estimate (log intensity, higher = more binding, comparable within an allelic series) | 8.04 upbm affinity estimate (log intensity, higher = more binding, comparable within an allelic series) | 13.6 upbm affinity estimate (log intensity, higher = more binding, comparable within an allelic series) | 7.94 upbm affinity estimate (log intensity, higher = more binding, comparable within an allelic series) | 8.79 upbm affinity estimate (log intensity, higher = more binding, comparable within an allelic series)
2 | AACAATTA | 12 upbm affinity estimate (log intensity, higher = more binding, comparable within an allelic series) | – | 11.5 upbm affinity estimate (log intensity, higher = more binding, comparable within an allelic series) | 12.2 upbm affinity estimate (log intensity, higher = more binding, comparable within an allelic series) | 11.9 upbm affinity estimate (log intensity, higher = more binding, comparable within an allelic series) | 13.6 upbm affinity estimate (log intensity, higher = more binding, comparable within an allelic series) | 12.8 upbm affinity estimate (log intensity, higher = more binding, comparable within an allelic series) | 8.48 upbm affinity estimate (log intensity, higher = more binding, comparable within an allelic series) | 9.19 upbm affinity estimate (log intensity, higher = more binding, comparable within an allelic series) | 12.2 upbm affinity estimate (log intensity, higher = more binding, comparable within an allelic series) | 11.1 upbm affinity estimate (log intensity, higher = more binding, comparable within an allelic series) | 8.73 upbm affinity estimate (log intensity, higher = more binding, comparable within an allelic series) | 11.2 upbm affinity estimate (log intensity, higher = more binding, comparable within an allelic series) | 10.3 upbm affinity estimate (log intensity, higher = more binding, comparable within an allelic series) | 10.6 upbm affinity estimate (log intensity, higher = more binding, comparable within an allelic series) | 9.75 upbm affinity estimate (log intensity, higher = more binding, comparable within an allelic series) | 7.78 upbm affinity estimate (log intensity, higher = more binding, comparable within an allelic series) | 13.5 upbm affinity estimate (log intensity, higher = more binding, comparable within an allelic series) | 7.66 upbm affinity estimate (log intensity, higher = more binding, comparable within an allelic series) | 8.6 upbm affinity estimate (log intensity, higher = more binding, comparable within an allelic series)
